# Test results from PubChem BioAssay (NCATS).
# Results filed as inconclusive are left out. Entries that show only a call come without a potency. Calls of active or inactive are those of the source. Unless noted, calls come from the whole dose curve.
# Experiments:
# [1] = target: Androgen receptor (Homo sapiens) (UniProt P10275); assay: qHTS assay for small molecule agonists of androgen receptor signaling (AID 588515; active = well fitted curve in the direction sought with a large enough effect in the signal ratio, with a control signal flat; the % refers to the signal ratio); details: AR-UAS-bla HEK293, beta-lactamase ratio, agonist 16 h; stronger effect = higher value
# Chain of Androgen receptor (Homo sapiens) (P10275 whole entry, looked up): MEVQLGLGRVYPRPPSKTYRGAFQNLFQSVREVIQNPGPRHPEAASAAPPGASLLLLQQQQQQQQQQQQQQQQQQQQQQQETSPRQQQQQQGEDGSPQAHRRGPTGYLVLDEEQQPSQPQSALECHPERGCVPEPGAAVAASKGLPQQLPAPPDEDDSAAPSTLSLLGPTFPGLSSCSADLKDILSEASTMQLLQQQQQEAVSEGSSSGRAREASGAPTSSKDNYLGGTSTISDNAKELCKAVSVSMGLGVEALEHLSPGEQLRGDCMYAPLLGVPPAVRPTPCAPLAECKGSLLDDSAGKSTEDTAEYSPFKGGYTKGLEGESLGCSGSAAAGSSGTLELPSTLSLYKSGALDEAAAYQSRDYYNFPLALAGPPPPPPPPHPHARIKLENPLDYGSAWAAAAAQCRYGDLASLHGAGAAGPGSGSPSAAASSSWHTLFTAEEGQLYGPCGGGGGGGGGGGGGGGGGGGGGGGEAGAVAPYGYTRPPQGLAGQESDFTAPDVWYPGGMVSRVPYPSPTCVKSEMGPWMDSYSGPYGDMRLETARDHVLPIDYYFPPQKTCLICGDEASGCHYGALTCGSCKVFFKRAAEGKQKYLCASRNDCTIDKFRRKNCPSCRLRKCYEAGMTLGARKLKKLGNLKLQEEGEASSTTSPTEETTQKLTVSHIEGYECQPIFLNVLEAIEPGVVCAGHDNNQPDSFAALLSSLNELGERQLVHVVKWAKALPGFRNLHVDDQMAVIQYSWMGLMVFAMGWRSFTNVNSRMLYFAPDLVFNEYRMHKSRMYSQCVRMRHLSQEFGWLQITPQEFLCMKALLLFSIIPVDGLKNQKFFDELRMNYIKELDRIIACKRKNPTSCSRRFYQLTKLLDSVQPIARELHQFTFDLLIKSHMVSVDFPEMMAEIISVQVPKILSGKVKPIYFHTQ
# In short: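 EC50 and efficacy came from Hill fits of titrations (up to 92 uM) normalized to 30 nM R1881 as 100% and DMSO as 0%. Compound exposure was 16 h at 37 C on AR-UAS-bla HEK293 cells, with a 405/460/530 nm CCF4 fluorescence read.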
# [2] = target: Androgen receptor (Homo sapiens) (UniProt P10275); assay: qHTS assay for small molecule antagonists of androgen receptor signaling (AID 588516; active = well fitted curve in the direction sought with a large enough effect in the signal ratio, with a control signal flat, not every such curve was filed as active; the % refers to the signal ratio); details: AR-UAS-bla HEK293, beta-lactamase ratio, antagonist mode, 16 h; series mostly up to 76.8 µM
# In short: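 Cells were plated and incubated 5 h, compounds added in titration, then R1881 (10 nM final) as agonist. After 16 h at 37 C, CCF4 substrate was loaded for 2 h at room temperature and fluorescence measured.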
# [3] = target: Glucocorticoid receptor (Homo sapiens) (UniProt P04150); assay: qHTS assay for small molecule antagonists of glucocorticoid receptor signaling (AID 588533; active = well fitted inhibition curve with a large enough effect in the signal ratio, with a control signal flat, not every such curve was filed as active; the % refers to the signal ratio;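 note: cells stimulated with 2 nM dexamethasone as agonist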); details: HeLa MMTV-bla, GRE beta-lactamase ratio, antagonist mode, 18 h; series mostly up to 76.8 µM
# Chain of Glucocorticoid receptor (Homo sapiens) (P04150 whole entry, looked up): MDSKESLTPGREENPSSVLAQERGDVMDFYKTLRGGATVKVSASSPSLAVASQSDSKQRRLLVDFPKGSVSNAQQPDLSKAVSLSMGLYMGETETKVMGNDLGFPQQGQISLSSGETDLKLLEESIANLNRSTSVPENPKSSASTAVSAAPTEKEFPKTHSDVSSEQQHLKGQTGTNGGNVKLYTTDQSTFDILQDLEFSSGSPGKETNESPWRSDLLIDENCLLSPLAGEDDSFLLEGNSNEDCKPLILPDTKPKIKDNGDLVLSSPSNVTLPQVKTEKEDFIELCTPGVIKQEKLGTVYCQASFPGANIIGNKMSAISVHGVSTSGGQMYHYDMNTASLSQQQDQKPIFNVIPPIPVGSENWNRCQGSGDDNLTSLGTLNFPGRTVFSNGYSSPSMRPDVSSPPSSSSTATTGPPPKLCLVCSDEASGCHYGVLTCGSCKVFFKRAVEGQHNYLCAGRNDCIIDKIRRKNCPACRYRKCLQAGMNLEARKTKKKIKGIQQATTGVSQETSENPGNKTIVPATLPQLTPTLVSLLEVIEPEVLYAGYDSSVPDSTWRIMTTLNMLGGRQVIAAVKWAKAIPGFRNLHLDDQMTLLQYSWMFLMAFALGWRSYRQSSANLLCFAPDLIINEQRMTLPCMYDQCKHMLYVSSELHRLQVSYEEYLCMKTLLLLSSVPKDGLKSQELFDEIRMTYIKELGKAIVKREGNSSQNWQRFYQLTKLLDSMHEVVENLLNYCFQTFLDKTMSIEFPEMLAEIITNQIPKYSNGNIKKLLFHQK
# In short: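 Antagonist-mode qHTS: compound titrations added to GRE-bla HeLa cells, then dexamethasone 2 nM final; 18 h, 37 C. CCF4 FRET fluorescence normalized to dexamethasone and DMSO; IC50 from Hill fit.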
# [4] = target: Peroxisome proliferator-activated receptor gamma (Homo sapiens) (UniProt P37231); assay: qHTS assay for small molecule antagonists of peroxisome proliferator-activated receptor gamma signaling (AID 588537; active = well fitted inhibition curve with a large enough effect in the signal ratio, with a control signal flat, not every such curve was filed as active; the % refers to the signal ratio;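 note: reporter cells co-stimulated with 50 nM rosiglitazone agonist during compound treatment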); details: HEK293 PPARg-UAS-bla, beta-lactamase ratio, antagonist mode; series mostly up to 76.8 µM
# Chain of Peroxisome proliferator-activated receptor gamma (Homo sapiens) (P37231 whole entry, looked up): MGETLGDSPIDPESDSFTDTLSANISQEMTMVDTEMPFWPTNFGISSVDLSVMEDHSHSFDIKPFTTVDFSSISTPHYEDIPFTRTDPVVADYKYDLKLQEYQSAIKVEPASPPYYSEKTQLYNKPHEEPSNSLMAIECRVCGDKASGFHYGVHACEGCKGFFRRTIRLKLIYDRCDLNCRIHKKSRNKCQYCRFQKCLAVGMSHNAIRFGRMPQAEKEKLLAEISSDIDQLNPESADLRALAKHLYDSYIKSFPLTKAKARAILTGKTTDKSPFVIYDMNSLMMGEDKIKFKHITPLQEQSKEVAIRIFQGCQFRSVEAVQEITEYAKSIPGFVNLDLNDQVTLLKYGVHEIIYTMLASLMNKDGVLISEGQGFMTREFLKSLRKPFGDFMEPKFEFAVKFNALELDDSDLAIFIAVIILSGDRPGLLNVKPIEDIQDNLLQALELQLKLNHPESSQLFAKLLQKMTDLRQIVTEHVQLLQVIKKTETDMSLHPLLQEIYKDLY
# In short: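 PPAR-gamma-UAS-bla HEK293 cells (3000/well, 1% charcoal/dextran-stripped FBS) were preincubated 6-6.5 h at 37 C, given titrated compounds, then stimulated with 50 nM rosiglitazone for 16 h. Beta-lactamase activity was read with CCF4 dye; IC50 came from Hill fits.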
# [5] = qHTS assay for small molecule agonists of retinoid X receptor alpha signaling (AID 588544); details: HEK293T RXRa-UAS-bla, beta-lactamase reporter, 18 h; 530 nm emission
# [6] = target: Thyroid hormone receptor beta (Homo sapiens) (UniProt P10828); assay: qHTS assay for small molecule antagonists of thyroid hormone receptor beta signaling (AID 588547; active = well fitted inhibition curve with a large enough effect in the signal ratio, with a control signal flat, not every such curve was filed as active; the % refers to the signal ratio;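 note: cells stimulated with 0.4 nM T3 agonist during compound exposure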); details: TR-UAS-bla HEK293, beta-lactamase ratio, antagonist mode, 18 h
# Chain of Thyroid hormone receptor beta (Homo sapiens) (P10828 whole entry, looked up): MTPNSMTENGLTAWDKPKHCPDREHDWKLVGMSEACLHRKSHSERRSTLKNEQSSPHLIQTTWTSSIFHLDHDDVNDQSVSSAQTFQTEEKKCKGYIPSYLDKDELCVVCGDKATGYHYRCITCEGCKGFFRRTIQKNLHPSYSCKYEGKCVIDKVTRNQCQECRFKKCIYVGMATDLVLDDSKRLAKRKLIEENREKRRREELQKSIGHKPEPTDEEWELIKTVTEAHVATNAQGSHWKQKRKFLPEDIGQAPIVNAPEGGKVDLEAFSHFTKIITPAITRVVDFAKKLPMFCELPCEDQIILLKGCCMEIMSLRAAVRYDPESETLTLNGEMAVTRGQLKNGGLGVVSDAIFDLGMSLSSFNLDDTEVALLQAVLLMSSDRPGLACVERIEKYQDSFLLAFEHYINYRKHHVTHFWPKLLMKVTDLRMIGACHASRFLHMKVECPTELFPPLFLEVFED
# In short: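 TR-UAS-bla GripTite HEK293 cells in 2% charcoal/dextran FBS medium were preincubated 4 h at 37 C, given compound (0.59 nM to 92 uM) plus 0.4 nM T3 (final) for 18 h, then CCF4 for 2 h at RT; Hill fit gave IC50.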
# [7] = qHTS assay for small molecule activators of the human pregnane X receptor (PXR) signaling pathway (AID 720659; call rule not given here); details: DPX-2 HepG2 CYP3A4-luciferase, 24 h; series mostly up to 92.3 µM
# [8] = target: Bile acid receptor (Homo sapiens) (UniProt Q96RI1); assay: qHTS assay for small molecule antagonists of farnesoid X receptor signaling (AID 588526); details: HEK293T FXR-UAS-bla, beta-lactamase ratio, antagonist mode; series mostly up to 76.7 µM
# Chain of Bile acid receptor (Homo sapiens) (Q96RI1 whole entry, looked up): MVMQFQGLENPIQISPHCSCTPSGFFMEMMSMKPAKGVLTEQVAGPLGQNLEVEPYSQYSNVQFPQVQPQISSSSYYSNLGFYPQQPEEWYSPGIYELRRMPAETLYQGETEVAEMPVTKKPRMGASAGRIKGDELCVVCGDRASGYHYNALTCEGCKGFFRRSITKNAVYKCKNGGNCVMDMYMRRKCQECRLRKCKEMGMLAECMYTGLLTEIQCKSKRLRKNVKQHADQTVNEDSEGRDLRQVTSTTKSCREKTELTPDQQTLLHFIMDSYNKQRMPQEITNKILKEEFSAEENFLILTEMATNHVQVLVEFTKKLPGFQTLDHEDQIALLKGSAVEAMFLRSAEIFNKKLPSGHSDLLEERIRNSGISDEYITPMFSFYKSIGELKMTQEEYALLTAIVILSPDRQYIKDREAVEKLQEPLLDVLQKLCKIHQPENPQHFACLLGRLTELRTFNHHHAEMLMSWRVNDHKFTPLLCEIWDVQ
# In short: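 Concentration-response titrations were fitted to the Hill equation for half-maximal inhibition and maximal response, with data normalised to 50 uM chenodeoxycholic acid and DMSO control wells. Cells: FXR-UAS-bla HEK293T, dialyzed FBS.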
# [9] = target: Bile acid receptor (Homo sapiens) (UniProt Q96RI1); assay: qHTS assay for small molecule agonists of farnesoid X receptor signaling (AID 588527); details: HEK293T FXR-UAS-bla, beta-lactamase ratio, 16 h; activation: stronger effect = higher value
# In short: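 Quantitative HTS used FXR-UAS-bla HEK293T cells with 16 h compound incubation at 37 C. EC50 values came from concentration-response curves normalized to chenodeoxycholic acid.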
# [10] = qHTS assay for small molecule antagonists of peroxisome proliferator-activated receptor delta signaling (AID 588535; active = well fitted inhibition curve with a large enough effect in the signal ratio, with a control signal flat, not every such curve was filed as active; the % refers to the signal ratio;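 for max response: cells co-treated with a PPAR-delta agonist as stimulator during compound exposure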); details: HEK293T PPARd-UAS-bla, beta-lactamase FRET ratio, 18 h; 460 nm channel
# In short: (§1)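 GeneBLAzer PPAR-delta-UAS-bla HEK293T cells in medium with 2% charcoal/dextran FBS were preincubated 5 hrs at 37 C, then given compounds, incubated 18 hrs at 37 C, and read by CCF4 beta-lactamase fluorescence; IC50 from Hill fits.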
# [11] = target: Peroxisome proliferator-activated receptor delta (Homo sapiens) (UniProt Q03181); assay: as above; details: HEK293T PPARd-UAS-bla, beta-lactamase FRET ratio, 18 h; series mostly up to 76.7 µM
# Chain of Peroxisome proliferator-activated receptor delta (Homo sapiens) (Q03181 whole entry, looked up): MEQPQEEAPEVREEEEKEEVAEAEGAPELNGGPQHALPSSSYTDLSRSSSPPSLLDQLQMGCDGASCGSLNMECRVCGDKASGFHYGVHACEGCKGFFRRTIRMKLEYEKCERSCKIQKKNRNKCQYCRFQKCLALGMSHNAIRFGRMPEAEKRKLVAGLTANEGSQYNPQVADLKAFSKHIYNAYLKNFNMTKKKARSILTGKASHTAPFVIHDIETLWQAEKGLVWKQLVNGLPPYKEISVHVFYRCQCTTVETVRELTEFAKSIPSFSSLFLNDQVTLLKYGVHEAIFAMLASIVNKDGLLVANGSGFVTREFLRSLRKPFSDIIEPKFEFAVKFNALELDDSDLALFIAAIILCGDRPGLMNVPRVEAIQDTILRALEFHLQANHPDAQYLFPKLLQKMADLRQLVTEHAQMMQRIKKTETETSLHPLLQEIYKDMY
# In short: as §1
# [12] = qHTS assay for small molecule agonists of the antioxidant response element (ARE) signaling pathway (AID 651741; active = well fitted activation curve with a large enough effect in the signal ratio; the % refers to the signal ratio; note: potency is the fitted concentration of half-maximal effect); details: HepG2 ARE-bla reporter, beta-lactamase FRET ratio, 16 h; series mostly up to 96 µM
# In short: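 ARE-bla HepG2 cells (beta-lactamase reporter under ARE control) were plated at 2,000 cells/well, preincubated 5 h at 37 C/5% CO2, then treated with DMSO-dissolved compounds for 16 h at 37 C; LiveBLAzer B/G FRET substrate added, fluorescence read after 2 h at room temperature.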
SMILES,activation [1],Potency [2],Potency [3],Potency [4],max response [5] [%],activity change % (negative = inhibition) [6],outcome [7],Potency [8],activation [9],max response [10] [%],Potency [11],Potency [12]
Nc1c(Cl)c(F)nc(OCC(=O)O)c1Cl,0.917% (inactive),inactive,inactive,inactive,5.84,11.1% (inactive),inactive,–,–,–,–,–
CCOP(=O)(OCC)SCSP(=S)(OCC)OCC,-6.59% (inactive),inactive,inactive,–,–,-5.46% (inactive),–,inactive,10.4% (inactive),-37.2,inactive,–
CC(C)(C)OOC(C)(C)c1ccc(C(C)(C)OOC(C)(C)C)cc1,4.74% (inactive),inactive,–,inactive,-9.77,10.7% (inactive),–,inactive,3.45% (inactive),6.63,inactive,inactive
CCOP(N)(=O)Oc1ccc(SC)c(C)c1 (stereo not drawn),-2.98% (inactive),inactive,inactive,inactive,-16.6,-15.7% (inactive),–,inactive,3.26% (inactive),41.4,inactive,inactive
CS/C(C)=N/OC(=O)N(C)SN(C)C(=O)O/N=C(\C)SC,-1.29% (inactive),inactive,inactive,–,–,-7.26% (inactive),inactive,inactive,3.69% (inactive),-23.5,inactive,inactive
CNC(=S)S,–,–,inactive,inactive,-26.8,–,inactive,–,–,-6.57,inactive,–
CNC(=O)Oc1cc(C)c(SC)c(C)c1,1.32% (inactive),inactive,inactive,inactive,–,-16.8% (inactive),–,–,5.14% (inactive),12.6,inactive,27.3 µM (active)
CCOP(=S)(NC(C)C)Oc1ccccc1C(=O)OC(C)C (stereo not drawn),–,–,–,inactive,–,1.38% (inactive),–,inactive,8.84% (inactive),-3.59,inactive,inactive
C#CCN1C(=O)COc2cc(F)c(N3C(=O)C4=C(CCCC4)C3=O)cc21,8.69% (inactive),inactive,inactive,–,-8.78,-4.79% (inactive),inactive,–,–,–,–,–
O=C(O)C(F)(F)C(F)(F)C(F)(F)C(F)(F)C(F)(F)F,–,–,inactive,inactive,6.49,8.21% (inactive),–,–,–,-15.9,inactive,inactive
Nc1cnn(-c2ccccc2)c(=O)c1Cl,–,–,inactive,inactive,-6.12,-13.7% (inactive),inactive,–,–,13.7,inactive,–
COC(=O)c1sccc1S(=O)(=O)NC(=O)Nc1nc(C)nc(OC)n1,–,–,–,–,-0.622,–,inactive,–,–,-31.9,inactive,inactive
